This is an account of results in PubChem BioAssay (Tox21).

Values without a mark were called inactive. Results filed as inconclusive are left out. The source made the active and inactive calls. Unless noted, calls come from the whole dose curve; as a rule, active = well fitted curve in the direction sought with a large enough effect in the repeat runs; inconclusive = weak or mixed curves; inactive = no such curve, though single readings can be large; an effect the other way counts as inactive or inconclusive.

A short description of assay [1]: qHTS assay for small molecules that induce genotoxicity in human embryonic kidney cells expressing luciferase-tagged ATAD5 (AID 651632). Note: nearly all actives have a fitted effect of over 15% in size. An outline of the steps: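 Test compounds were delivered by pin tool onto HEK293T reporter cells (2,000/well) expressing ATAD5 fused to luciferase. After 16 hr at 37C, 5% CO2, Amplite was added for 30 min at room temperature and luminescence was measured.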
A general note: In qHTS, concentration-response curves come from the screen itself.

Assay [2] is described as follows: qHTS assay for small molecules that induce genotoxicity in human embryonic kidney cells expressing luciferase-tagged ATAD5 - cell viability (AID 651634; calls by dose curve; note: nearly all actives have a fitted effect of over 25% in size). An outline of the steps:
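Quantitative high-throughput format. HEK293T cells expressing ATAD5 fused to luciferase were plated at 2,000 cells/well and treated 15.5 hr with compound versus DMSO. Viability was determined by fluorescent live-cell protease substrate, 30 min at 37C.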

Assay [3] in a line: qHTS assay for small molecule disruptors of the mitochondrial membrane potential - cell viability (AID 720634; calls by dose curve;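 note: human HepG2 liver cancer cells; series mostly up to about 83 µM; nearly all actives have a fitted effect of over 20% in size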). The procedure, abridged:
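Same-well counter-screen: following the MMP dye addition, CellTiter-Glo was added to 1 hr compound-treated HepG2 cells and luminescence read after 30 min at room temperature.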

The nature of assay [4]: qHTS assay for small molecule disruptors of the mitochondrial membrane potential (AID 720635). Note: potency is the fitted concentration of half-maximal effect. An outline of the steps:
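Mitochondrial membrane potential tracked with Mito-MPS dye, red aggregates (ex 540/em 590 nm) against green monomers (ex 490/em 535 nm). Compound treatment 1 hr at 37C, dye 30 min in HepG2.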

Assay [5] can be described thus: qHTS assay to test for compound auto fluorescence at 590 nm (red) in HepG2 cells (AID 720674). The procedure, abridged: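 1 hr compound incubation on HepG2 cells, 37 C, 5% CO2; plate read ex 540 nm / em 590 nm; intensities reported as Rose Bengal sodium equivalents.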
A short description of assay [6]: qHTS assay to test for compound auto fluorescence at 535 nm (green) in HepG2 cells (AID 720675).
Assay [7] can be described thus: qHTS assay to test for compound auto fluorescence at 590 nm (red) in HEK293 cells (AID 720679). An outline of the steps: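 Each well held 2,000 HEK293 cells in medium containing 10% dialyzed FBS. Following 4-5 hr attachment at 37C, 23 nL test compound or DMSO was added; plates sat overnight, and red fluorescence (540/590nm) was recorded.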
The nature of assay [8]: qHTS assay to test for compound auto fluorescence at 535 nm (green) in HEK293 cells (AID 720680).
The nature of assay [9]: qHTS assay to test for compound auto fluorescence at 535 nm (green) in HEK293 cell free culture (AID 720682). An outline of the steps: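 Intrinsic compound fluorescence is measured in culture medium containing 10% FBS, with excitation at 485 nm and detection at 535 nm, referenced to fluorescein.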
Assay [10] is described as follows: qHTS assay to test for compound auto fluorescence at 590 nm (red) in HEK293 cell free culture (AID 720683). The procedure, abridged: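 Red-channel autofluorescence of compounds in culture medium (DMEM, 10% FBS), no cells, measured at 540/590 nm. Rose Bengal sodium is the reference fluorophore for equivalence.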
Assay [11] is described as follows: qHTS assay to test for compound auto fluorescence at 590 nm (red) in HepG2 cell free culture (AID 720684). An outline of the steps: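 No cells present: MEM + 10% FBS only. Compound pinned in, red label read (540/590 nm). Activity = fluorescence equivalent to Rose Bengal sodium.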
The nature of assay [12]: qHTS assay to test for compound auto fluorescence at 460 nm (blue) in HepG2 cell free culture (AID 720685). An outline of the steps:
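Cell-free plates of MEM plus 10% FBS received 23 nL compound or DMSO vehicle; blue-channel (405/460 nm) intensity scored against triamterene as reference fluorophore.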

The nature of assay [13]: qHTS assay to test for compound auto fluorescence at 535 nm (green) in HepG2 cell free culture (AID 720686).
A short description of assay [14]: qHTS assay to test for compound auto fluorescence at 460 nm (blue) in HepG2 cells (AID 720687). The procedure, abridged: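 Blue-channel autofluorescence (Ex/Em 405/460 nm, triamterene-equivalent) was measured after 1 hr compound exposure at 37 C, 5% CO2. Cells were HepG2, plated overnight at 37 C in MEM plus 10% FBS.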
The nature of assay [15]: qHTS assay to test for compound auto fluorescence at 460 nm (blue) in HEK293 cells (AID 720678). The procedure, abridged:
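Cells were seeded and left to adhere for 4-5 hr at 37C. Compounds were then pin-transferred. After an overnight incubation at 37C under 5% CO2, intrinsic fluorescence at 405/460 nm was measured and referenced to triamterene.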

A short description of assay [16]: qHTS assay to test for compound auto fluorescence at 460 nm (blue) in HEK293 cell free culture (AID 720681). An outline of the steps: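 Blue fluorescence (Ex 405/Em 460 nm, triamterene-equivalent) was read immediately after pin transfer of compound or DMSO into medium (DMEM, 10% FBS) without cells.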
Assay [17] deals with Glucocorticoid receptor (Homo sapiens) (UniProt P04150). In words: qHTS assay to identify small molecule agonists of the glucocorticoid receptor (GR) signaling pathway (AID 720691; active = well fitted activation curve with a large enough effect in the signal ratio in the repeat runs, not every such curve was filed as active; the % refers to the signal ratio). An outline of the steps:
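A HeLa cervical cancer line expressing GR and a glucocorticoid response element-driven beta-lactamase gene is treated with compounds for 18 h; LiveBLAzer B/G FRET substrate is then applied and fluorescence read.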

For assay [18] the target is unchanged. As to the kind of experiment: qHTS assay to identify small molecule antagonists of the glucocorticoid receptor (GR) signaling pathway (AID 720692; active = well fitted inhibition curve with a large enough effect in the signal ratio in the repeat runs, not every such curve was filed as active; the % refers to the signal ratio). An outline of the steps: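 GRE-bla HeLa line, dex-stimulated (5 nM final). Compound exposure 18 h, 37 C. Beta-lactamase FRET read after 2 h RT substrate.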
A short description of assay [19]: qHTS assay for small molecule agonists of the p53 signaling pathway - cell viability (AID 651633; calls by dose curve;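 note: p53RE-bla HCT reporter cells with a stable beta-lactamase p53 reporter; series mostly up to about 83 µM; nearly all actives have a fitted effect of over 30% in size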). The procedure, abridged:
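Viability counter-read: CellTiter-Glo luminescence (30 min, room temperature) in the same p53RE-bla plates. These plates had been exposed to compounds for 16 h at 37 C.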
% is set by controls: 0 for no effect and ±100 for the full control effect.

Glucocorticoid receptor (Homo sapiens), sequence (P04150 whole entry, looked up): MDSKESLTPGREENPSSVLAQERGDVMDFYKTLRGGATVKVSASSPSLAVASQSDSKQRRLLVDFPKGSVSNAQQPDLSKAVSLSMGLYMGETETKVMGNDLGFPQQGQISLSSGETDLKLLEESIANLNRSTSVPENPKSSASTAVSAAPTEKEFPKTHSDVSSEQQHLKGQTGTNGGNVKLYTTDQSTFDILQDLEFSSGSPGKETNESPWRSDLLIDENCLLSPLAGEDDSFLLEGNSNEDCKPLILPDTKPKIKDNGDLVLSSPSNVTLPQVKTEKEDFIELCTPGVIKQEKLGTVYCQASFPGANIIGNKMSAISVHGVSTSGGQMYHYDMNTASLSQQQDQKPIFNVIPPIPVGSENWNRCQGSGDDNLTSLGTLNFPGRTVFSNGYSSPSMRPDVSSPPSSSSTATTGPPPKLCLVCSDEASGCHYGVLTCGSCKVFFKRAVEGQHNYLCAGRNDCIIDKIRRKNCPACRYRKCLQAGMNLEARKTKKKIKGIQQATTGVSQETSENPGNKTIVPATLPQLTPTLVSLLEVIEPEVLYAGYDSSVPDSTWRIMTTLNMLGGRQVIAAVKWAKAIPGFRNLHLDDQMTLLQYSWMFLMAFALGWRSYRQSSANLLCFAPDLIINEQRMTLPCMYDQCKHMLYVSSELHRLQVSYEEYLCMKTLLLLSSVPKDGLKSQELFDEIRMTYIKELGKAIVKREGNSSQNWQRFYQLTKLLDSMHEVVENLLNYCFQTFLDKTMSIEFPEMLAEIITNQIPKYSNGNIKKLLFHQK

Turning to `Nc1c(Br)cc(Br)c2c1C(=O)c1ccccc1C2=O`, the Potency entry in assay [1], in assay [2] and in [3] was “inactive” each time. Also, in [4], the Potency was 2.29 µM (active). The fluorescence, relative to Rose Bengal in [5] was -0.0013% [at 18.6 µM]. Further, the fluorescence, % of fluorescein control in assay [6] is 0.0991% [at 18.6 µM]; in assay [13], -0.0249% [at 18.6 µM]. Also, the fluorescence, % of fluorescent control was -0.009% [at 18.6 µM] in assay [7], -0.754% [at 18.6 µM] in assay [10], -0.366% [at 18.6 µM] in assay [12] and -0.122% [at 18.6 µM] in assay [14]. In addition, the fluorescence, % of fluorescein in assay [8] is -0.0125% [at 18.6 µM]. For the same molecule, the activity change in [9] was 0.0661% [at 18.6 µM]. Further, in assay [11], the fluorescence, % of Rose Bengal was -0.122% [at 18.6 µM].

Turning to `CCC1(CC)C(=O)NC(=O)NC1=O`, the Potency result in [1], in assay [2], in assay [3], in assay [17] and in [18] was “inactive” each time. Besides, the molecule was called inactive in assay [5], in [6], in assay [15], in assay [7], in [8] and in [16]. Besides, the molecule was classed as inactive in assay [9], in [10], in assay [11], in assay [12] and in [14].

For the molecule `CC[N+]1(CCOC(=O)C(O)(c2ccccc2)c2ccccc2)CCCCC1`, the Potency result in [19], in assay [2], in [3], in assay [4] and in assay [17] was “inactive” throughout. The outcome in [5], in assay [6], in assay [7], in assay [8], in assay [16] and in assay [9] was inactive. The outcome in assay [10], in [11], in assay [12], in [13] and in assay [14] was inactive.

With `NP(N)(=O)NC(=O)c1ccc(F)cc1`, the Potency entry in assay [19], in assay [2], in assay [3], in [17] and in assay [18] was “inactive” in each case. The molecule was called inactive in [5], in assay [6], in assay [7], in [8], in assay [16] and in assay [9]. Besides, the outcome in assay [10], in assay [11], in assay [12], in [13] and in assay [14] was inactive.

For the molecule `CC1(C)[C@H](C(=O)O[C@H](C#N)c2cccc(Oc3ccccc3)c2)[C@@H]1C=C(Br)Br`, the Potency entry in assay [19] and in [2] was “inactive” each time. Besides, the molecule was called inactive in [5], in [6], in assay [15], in [7], in assay [8] and in assay [16]. Further, the outcome in assay [9], in assay [10], in assay [11], in assay [12], in assay [13] and in assay [14] was inactive.

In the case of `CCNC(=O)NC(=O)/C(C#N)=N/OC`, the Potency entry in assay [19] and in assay [2] was “inactive” in each case. The outcome in assay [5], in [6], in assay [15], in [7], in assay [8] and in assay [16] was inactive. Besides, the molecule was classed as inactive in assay [9], in assay [10], in assay [11], in assay [12], in [13] and in assay [14].

Take `CCC1CCC(=O)O1` (stereo unspecified): the Potency result in [2], in assay [3], in [4], in [17] and in [18] was “inactive” in each case. Also, the result in assay [5], in assay [6], in [7], in [8], in [16] and in assay [9] was inactive. Moreover, the molecule was classed as inactive in assay [10], in assay [11], in [12], in assay [13] and in [14].

Turning to `CC(C)(C)N(NC(=O)c1ccc(Cl)cc1)C(=O)c1ccccc1`, the Potency entry in [19], in assay [17] and in assay [18] was “inactive” throughout. For the same molecule, the Potency in assay [4] was 60.8 µM (active). Also, the call in assay [5], in assay [6], in assay [15], in assay [7], in assay [8] and in assay [9] was inactive. The molecule was classed as inactive in assay [10], in [11], in assay [12], in assay [13] and in assay [14].
